High-throughput results from PubChem.
TDP1 inh = TDP1 (human) enzyme inhibition. Potency, µM (titrated, usually from 130 µM), for the others: at the highest dose activity change, negative = inhibition, usual class: inhibitors. actives 0.28% (n = 350,000). Q9NUW8. recombinant TDP1, AlphaScreen DNA substrate cleavage. AID 485290; further: potency means the concentration at half of the fitted maximal effect; on the % scale 0 is the no-effect control and ±100 the full control effect; nearly all actives have a fitted effect of over 40% in size
Target sequence (Q9NUW8 whole entry, looked up): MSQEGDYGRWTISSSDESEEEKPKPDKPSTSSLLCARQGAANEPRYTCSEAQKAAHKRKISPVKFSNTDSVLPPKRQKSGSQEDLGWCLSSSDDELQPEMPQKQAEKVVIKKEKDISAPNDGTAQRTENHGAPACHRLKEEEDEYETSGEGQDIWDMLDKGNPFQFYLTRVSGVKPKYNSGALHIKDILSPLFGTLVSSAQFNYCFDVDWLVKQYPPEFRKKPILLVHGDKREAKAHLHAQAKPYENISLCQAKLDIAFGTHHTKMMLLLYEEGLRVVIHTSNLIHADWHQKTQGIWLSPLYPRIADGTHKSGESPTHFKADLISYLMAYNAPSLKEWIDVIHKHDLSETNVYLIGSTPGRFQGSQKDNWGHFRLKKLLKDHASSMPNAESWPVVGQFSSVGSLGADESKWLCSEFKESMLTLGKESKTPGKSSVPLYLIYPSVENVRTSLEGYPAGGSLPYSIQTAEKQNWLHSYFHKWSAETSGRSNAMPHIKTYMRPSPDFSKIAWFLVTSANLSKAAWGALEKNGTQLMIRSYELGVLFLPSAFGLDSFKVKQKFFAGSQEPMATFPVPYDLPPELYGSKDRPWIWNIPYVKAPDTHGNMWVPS
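AlphaScreen read-out: signal falls as enzyme removes the 3' tyrosine-FITC from a 5'-biotinylated DNA oligo (15 nM, 5 min, RT). Enzyme was E. coli-made recombinant Tdp1 at 1 nM, exposed to compound for 15 min beforehand; beads 10 ug/ml, 10 min.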
TDP1 cell CPT = growth inhibition of DT40 Tdp1-/-;hTDP1 cells with camptothecin (screen for TDP1 inhibitors); chicken DT40 Tdp1-/-;hTDP1 cells + 20 nM CPT, ATP luminescence, 48 h; Potency, µM (highest dose often 46.2 µM), for inactives: at the highest dose activity change, negative = growth inhibition, actives largely listed as inhibitors; actives 12% (n = 420,000); AID 686979; further: potency means the concentration at half of the fitted maximal effect; on the % scale 0 is the no-effect control and ±100 the full control effect; nearly all actives have a fitted effect of over 55% in size
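Chicken DT40 Tdp1-/- cells complemented with human TDP1, 400 cells/well, exposed to compounds plus 20 nM camptothecin for at least 48 h at 37 C; viability read as ATP content by CellTiter-Glo luminescence.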
HepG2 viability = HepG2 cytotoxicity, counter-screen for TGF-b inhibitors; actives 0.76% (n = 410,000); Potency, µM (series often up to 46.1 µM), for the others: at the top dose activity change, negative = cytotoxicity, hits mostly cytotoxic; HepG2 CAGA-GFP viability, ATP luminescence, 18 h; AID 588856; further: potency means the concentration at half of the fitted maximal effect
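CellTiter-Glo luminescence gave cytotoxicity after 18 hours at 37 degrees C. The cells were HepG2 CAGA-GFP in 1% FBS DMEM, stimulated with 500 pg/mL TGF-beta after compound addition. %Activity was normalised to no-cell wells (complete cell-killing) and DMSO (no toxicity), and curves were fitted and classified.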
DT40 TDP1 no CPT = qHTS for Inhibitors of human tyrosyl-DNA phosphodiesterase 1 (TDP1): qHTS in cells in absence of CPT | AID 686978, 2013 | actives 15% (n = 420,000) | DT40 Tdp1-/- hTDP1 cells, no CPT, ATP luminescence, 48 h | Potency, µM (top dose mostly 46.2 µM), without a hit: at the top dose activity change, negative = growth inhibition, hits mostly inhibitors; further: potency means the concentration at half of the fitted maximal effect; on the % scale 0 is the no-effect control and ±100 the full control effect; nearly all actives have a fitted effect of over 55% in size
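Camptothecin absent (DMSO only). Human TDP1-complemented DT40 knockout cells, 400 cells/well, 37 °C for minimum 48 hr; ATP measured via CellTiter-Glo, 30 min dark incubation, luminescence.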
IL1B secr inh = inflammasome signaling inhibition, IL-1 beta readout; actives 4.7% (n = 360,000); activity change, % at 57.5 µM; THP-1 LPS/ATP IL-1B secretion, AlphaLISA, 16 h; hits give low values; in the data active means activity change below about -50%; inconclusive means mostly about -30% to -49%; further: on the % scale 0 is the no-effect control and ±100 the full control effect
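THP-1 cells pretreated 1 hr with compounds (up to 57.5 uM final), then stimulated with LPS (250 ng/mL final) plus ATP (1.25 mM final); secreted IL-1B measured by AlphaLISA after 16 hr, decreased signal indicating inhibition.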
TGFb SMAD3 inh = inhibitors of TGF-b signaling | Potency, µM (series often up to 46.1 µM), for inactives: at the top dose activity, negative = inhibition, actives largely listed as inhibitors | HepG2 CAGA-GFP TGF-b/SMAD3 reporter, GFP fluorescence, 18 h; TGF-beta stimulated, 500 pg/mL final | AID 588855 | actives 1.2% (n = 410,000); further: potency means the concentration at half of the fitted maximal effect; on the % scale 0 is the no-effect control and ±100 the full control effect; nearly all actives have a fitted effect of over 65% in size
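Using HEPG2 CAGA-GFP reporter cells at 1000 cells/well, we pinned test compounds, stimulated with recombinant TGF-beta (500 pg/mL final) and measured total well GFP after 18 h.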
* = called active by the depositor; ? = inconclusive; . = no result shown; [ ] = another dose, or the depositor's remark. Hits are enriched below; roughly 18% of the tested compounds scored in any of these assays. Unless noted, the call rests on the fitted dose curve; in most records, active means well fitted curve in the direction sought with a large enough effect; inconclusive means small, poorly fitted or top-dose-only effect, or another doubt; inactive means no such curve, though single readings can be large; an effect the other way counts as inactive or inconclusive.

SMILES	TDP1 inh	TDP1 cell CPT	HepG2 viability	DT40 TDP1 no CPT	IL1B secr inh	TGFb SMAD3 inh
O=C(NCCc1ccccn1)C1CC12CCN(C(=O)c1c(F)cccc1Cl)CC2 (centres undefined)	.	7.3%[9.04 µM]	.	-5.6%	.	.
COc1cc(OC)c(NS(=O)(=O)c2cc(C(=O)NCCCN3CCOCC3)ccc2C)cc1Cl	.	-5.7%	-28.5%	-0.4%	2.2	2.9%
CCOc1ccc(NC(=O)C2CCCN(C)C2)cc1 (centres undefined)	5.5%	-6.7%	1.6%	20.5%	-8.7	-9.5%
Cc1ccc(NC2=NC(c3ccc(F)cc3)n3c(nc(C)cc3=O)N2)c(C)c1 (centres undefined)	.	2.5%	-38.9%	-4.6%	-0.4	12.6%
CN(C)CCN(C(=O)c1ccc(S(=O)(=O)N(C)C)cc1)c1nc2cc3c(cc2s1)OCCO3	4.6%	0.0%	7.9%	-25.5%	7.6	-4.5%
O=c1c2ccsc2ncn1Cc1ccc(Cl)cc1	6.2%	?	7.9%	18.4µM*	-2.4	-0.6%
FC(F)(F)c1cccc(-c2cncc(N3CCN(CCN4CCCC4)CC3)n2)c1	.	23.1µM*	-57.4%	16.4µM*	-25.9	22.2%
CCOC(=O)C1Oc2ccccc2C(c2cccc3ccccc23)=C1C(=O)OC (centres undefined)	-4.3%[56.1 µM]	?	-20.3%	?	5.4	?
Nc1cc2c(cc1Br)-c1ccccc1C2=NO	.	25.9µM*	-30.2%	?	-104.8*	?
COC(/C(=N/O)c1ccc(Cl)cc1)c1ccccc1 (centres undefined)	.	?	-56.5%	23.1µM*	-14.6	?
COC(=O)c1sccc1S(=O)(=O)Nc1ccc(C(O)(C(F)(F)F)C(F)(F)F)cc1	.	18.4µM*	-30.0%	20.6µM*	-17.2	?
Cc1cccc(N(C(=O)C(F)(F)F)C(C(=O)NC2CCCCC2)c2cccs2)c1 (centres undefined)	5.9%	-15.2%	-16.2%	-18.4%	13.4	-4.4%
COCCNC(=O)C(c1ccc(C)o1)N(C(=O)c1snc(C(N)=O)c1N)c1ccc(C)c(C)c1 (centres undefined)	0.0%	-26.1%	12.7%	-26.2%	-0.6	5.3%
CN(C)c1cc[n+](CC(=O)Nc2ccc(OC(F)F)cc2)cc1	2.6%	23.1µM*	-15.0%	14.6µM*	-11.7	?
O=C(CSc1nc2sccc2c(=O)[nH]1)N1CCN(c2ccccc2)CC1	.	?	9.4%	?	15.8	0.6%
Cc1cccc(NC(=O)CN2CCN(C(=O)CNC(=O)c3ccc(-c4ccccc4)cc3)CC2)c1C	.	4.61µM*	-27.8%	2.31µM*	37.6	-11.1%
O=C(Nc1cccc(C(=O)OCc2cc(=O)n3nc(C4CC4)sc3n2)c1)c1cccc(F)c1	3.8%	-19.6%	7.4%	3.9%	.	8.9%
CC(C)NS(=O)(=O)c1ccc(OCC(=O)N2CCN(c3ccccc3F)CC2)cc1	1.1%	?	6.8%	14.6µM*	.	-1.8%
COC(=O)C/C=C\[C@@H](C)[C@@H](/C=N\OC[C@@H](C)[C@H](OCc1ccccc1)C(C)C)OC	-0.5%[21 µM]	.	.	.	.	.
CNc1cc(C(=O)O)nc2ccccc12	.	0.891µM*	-34.6%	1.12µM*	.	?
CCOc1ccc(C2C=C(c3cccc(OC)c3)Nc3nnnn32)cc1 (centres undefined)	7.1%	?	-24.1%	?	.	-7.9%
CCCCN1C(=O)C(CC(=O)NC2CC2)CC(C(=O)N(CC)CC)=C1C (centres undefined)	.	-3.8%	-16.8%	-0.2%	-5.8	-12.7%
CC(C)(C)NC[C@H](O)COc1ccccc1C1CCCC1	.	12.8µM*	.	10.1µM*	.	.
CCN(CC)c1ccc(/C=C/C(=O)c2ccc(Br)cc2)cc1	.	16.4µM*	-22.5%	?	-64.6*	220.1%
Cc1ccccc1CNC(=O)C1CCN(c2nnc(-n3c(C)ccc3C)s2)CC1	5.1%	16.4µM*	-46.7%	?	.	.
SMILES	TDP1 inh	TDP1 cell CPT	HepG2 viability	DT40 TDP1 no CPT	IL1B secr inh	TGFb SMAD3 inh
CN(C1CCCCC1)S(=O)(=O)c1ccc(=S)[nH]c1	3.1%	?	-1.0%	?	6.0	0.0%
O=C(COc1ccccc1)Nc1ccccc1N1CCN(c2ccc(F)cc2)CC1	6.2%	?	-43.9%	?	-5.4	-4.1%
Cc1onc(-c2ccccc2)c1C(=O)NNC(=O)c1ccccc1Br	-1.8%[56.1 µM]	-6.4%	-26.7%	1.6%	-13.7	-2.9%
CSc1ncnc2c1ncn2CCCNCc1cccc2ccccc12	.	-16.7%	-6.1%	?	4.4	-0.8%
O=C(NC1CC(=O)N(c2ccccc2)C1)c1cccs1 (centres undefined)	-2.6%	-14.1%	-2.4%	?	.	2.1%
O=C(c1ccc(OC2CCN(CCc3ccccc3)CC2)cc1)N1CCC(CO)CC1	4.1%	-6.2%	3.6%	14.3%	-11.6	6.0%
CC(C)(C)NC(=O)C(c1cccc2ccccc12)n1c(=O)c(-c2ccco2)nc2ccccc21 (centres undefined)	.	23.1µM*	.	?	14.0	.
COc1ccc(C(=O)NC2CCCCCC2)cc1S(=O)(=O)N1CCCc2ccccc21	1.8%	?	5.8%	?	-0.7	0.0%
FC(F)(F)Oc1ccc(Nc2nc(N3CCOCC3)nc(N3CCOCC3)n2)cc1	0.4%	18.4µM*	3.9%	16.4µM*	-4.8	8.3%
O=C(Cc1cccs1)NCCSc1c(-c2ccc(Cl)cc2)[nH]c2ccccc12	8.2%	18.4µM*	-32.9%	13µM*	-17.1	?
OCCCNCc1cc2cc3c(cc2nc1N1CCN(c2cccc(Cl)c2)CC1)OCO3	.	6.7%[9.04 µM]	.	-12.0%	.	.
Cc1cccc(C(=O)O/N=C(\N)CS(=O)(=O)c2ccccc2)c1	2.0%	-12.1%	-1.7%	13.7%	21.5	5.9%
